Out of some 2,300 compounds screened, about 1,000 (43%) were called active. No rule for the calls is given here. So high a share suggests a set chosen from earlier hits. The list shows a part of the results. Entries with a potency or affinity are not part of this list.

A short description of this assay: PhoP regulon inhibitor project modified counter assay, GFP fluorescence readout, dose response (AID 1985). To be noted: S. Typhi, 4 h; series mostly up to 150 µM.
In the case of `Cc1[nH]c(=O)[nH]c(=O)c1S(=O)(=O)N1CCCC(C(=O)NCc2ccc3c(c2)OCO3)C1` (centres undefined), the outcome was inactive. `COc1ccc(NC(=O)N(CCc2ccccc2)Cc2cc3c(C)cc(C)cc3[nH]c2=O)cc1`: the call was inactive. `CCCOc1ccc(N2C(=O)C3C(C(C)C)NC4(C(=O)c5ccccc5C4=O)C3C2=O)cc1` (centres undefined): the call was inactive. The same measure for `COc1ccc(OC)c(S(=O)(=O)N2CCC(C(=O)NCc3ccccc3OC)CC2)c1`: “inactive”. Take `O=C(NCc1ccccc1)c1ccc(CNc2c(N3CCCC3)c(=O)c2=O)cc1`: the molecule was classed as inactive.

For `Cc1ccc(C(C(=O)NCCc2ccccc2)N(C(=O)c2csnn2)C2CC2)o1` (centres undefined), the outcome was inactive. Turning to `CCC(C)(c1ccc(C(=O)OC)s1)c1ccc(C(=O)OC)s1`, the molecule was classed as inactive. As to `CN1C(=O)/C(=C2/C=Cc3ccccc3N2CCCS(=O)(=O)O)SC1=S`, the molecule was classed as inactive. `COc1ccccc1-n1c(SCC(=O)O)nnc1-c1ccc(S(=O)(=O)N2CCCCC2)cc1`: the result was inactive. As to `O=C(Nc1ccc(F)cc1)C1CCC(CNc2c(N3CCCCC3)c(=O)c2=O)CC1` (centres undefined), the result was inactive. The result for `CCCC(c1nnnn1Cc1ccc(OC)cc1)N1CCN(c2ccccc2OC)CC1` (centres undefined) reads “inactive”; that for `Oc1ccc(CN2CCN(c3ccccc3)CC2)c2cccnc12`, “inactive”. In the case of `Oc1c(CN2CCOCC2)cc(COCc2ccccc2)c2cccnc12`, the molecule was called inactive.

For `Cc1c(C(=O)N2CCN(Cc3ccccc3)CC2)sc2ncnc(N3CCOCC3)c12`, the molecule was called inactive. The result for `COc1ccccc1Oc1coc2c(CN3CCN(C)CC3)c(O)ccc2c1=O` reads “inactive”; that for `N#C/C(=C\c1ccc(O)c(O)c1)C(=O)c1ccc(O)c(O)c1`, “inactive”; that for `COc1ccc(CNC(=O)CCC(=O)N2C[C@H]3C[C@H](C2)c2cccc(=O)n2C3)cc1`, “inactive”. As to `CCOC(=O)Cc1nn(C)c(=O)c2ccccc12`, the call was inactive. For `O=C(/C=C/c1c(F)cccc1Cl)N1CCOCC1`, the molecule was classed as inactive. The same measure for `COc1cc(OC)nc(NC(=O)C(C)C)n1`: “inactive”; for `NC(=O)c1c(NC(=O)CSc2nc(N)cc(=O)[nH]2)sc2c1CCCC2`: “inactive”. Take `COCc1cc(=O)n2[nH]c(C)nc2n1`: the result was inactive. The same measure for `Nc1ccc(S(=O)(=O)Nc2ccc(Cl)nn2)cc1`: “inactive”.

With `CC1=C(c2ccccc2)SC2=NCCN21`, the molecule was classed as inactive. The result for `O=C(COc1ccc(Cl)cc1)N1CCCCC1` reads “inactive”; that for `CN(C)CCNC(=O)c1ccc(COc2ccc(Cl)cc2Cl)cc1`, “inactive”; that for `O=C(NCc1cccnc1)c1ccc(COc2ccc(Cl)cc2)cc1`, “inactive”. Turning to `Clc1ccc(OCc2nn3c(C4CCCCC4)nnc3s2)c(Cl)c1`, the molecule was called inactive. In the case of `CC(=O)Nc1nc(C)c(-c2csc(Nc3ccc(O)cc3)n2)s1`, the outcome was inactive. Take `Cc1c(O)cccc1C(=O)N[C@@H](CSc1ccccc1)[C@H](O)CN1C[C@H]2CCCC[C@H]2C[C@H]1C(=O)NC(C)(C)C`: the result was inactive. With `CCc1nc(SCC(=O)NCCc2ccccc2)c2c(=O)n(C)c(=O)n(C)c2n1`, the molecule was classed as inactive. In the case of `Cc1cc(=O)oc2c(CN(C)Cc3ccccc3)c(O)ccc12`, the outcome was inactive.

Take `O=C(N/N=C\c1ccc(F)cc1)c1ccc(F)cc1`: the molecule was classed as inactive.

For `CC(C)CNC(CC(=O)O)c1ccccc1` (centres undefined), the molecule was classed as inactive. The same measure for `CN(CCOc1ccc(Cl)cc1)CC(O)c1ccccc1` (centres undefined): “inactive”.

`CC(c1cccnc1)N(CCN(C)C)C(=O)Nc1ccc(Cl)c(Cl)c1` (centres undefined): the result was inactive.

`CCS(=O)(=O)N1CCC(C(=O)NCc2cc(OC)ccc2OC)CC1`: the molecule was classed as inactive. The result for `O=[N+]([O-])c1ccc(CN2CCSCC2)cc1` reads “inactive”; that for `CNC(CC(=O)c1ccc([N+](=O)[O-])cc1)C(Cl)(Cl)Cl` (centres undefined), “inactive”; that for `COc1ccc(Cl)cc1NC(=O)CN(C)CC(=O)Nc1ccccc1C(F)(F)F`, “inactive”. With `Cn1nnnc1SCc1nnc(-c2ccccc2Br)o1`, the molecule was called inactive. For `O=C(Nc1ccc(Cl)cc1)N1CCOC12CCC1(CC2)OCCO1`, the outcome was inactive. Turning to `Cc1cc(=O)oc2cc(OCC(=O)NC3CCCC3)ccc12`, the outcome was inactive.

For `Cc1ccc(CSc2nc3c(c(=O)[nH]2)CCC3)cc1`, the molecule was called inactive.

For the molecule `Cc1cccc(Nc2c3c(nc4ccccc24)CCC3)c1`, the molecule was called inactive. In the case of `COc1ccc(Nc2c3c(nc4ccccc24)CCC3)cc1`, the result was inactive. For the molecule `FC(F)(F)c1ccccc1NC1=NCCC1`, the outcome was inactive. Consider `CCCCNCCCOc1cccc(Cl)c1Cl`, for which the result was inactive.

Consider `COc1ccccc1/C=N/N1C(=O)c2cccc3cccc(c23)C1=O`, for which the result was inactive.

As for `O=C(NC(=S)Nc1ccc(S(=O)(=O)Nc2nccs2)cc1)c1cccnc1`, the result was inactive. Turning to `C=CCSc1nnc(NC(=O)CSc2nc3ccccc3o2)s1`, the molecule was called inactive. The same measure for `CCOC(=O)c1nc2cc3n(c(CC(C)C)c-2c1C)CC(C)=C3C`: “inactive”; for `NS(=O)(=O)c1ccc(CCNC(=O)C(=O)C2C(=O)Nc3ccccc32)cc1` (centres undefined): “inactive”; for `COc1ccccc1-c1cc2nc(C)c(CCC(=O)NC(C)CCc3ccco3)c(C)n2n1` (centres undefined): “inactive”. `CC(C)C(=O)Nc1ccccc1-c1nc2ccccc2[nH]c1=O`: the outcome was inactive. The same measure for `COc1cccc(NC(=O)CN(C)C(C)C(=O)Nc2ccc(S(=O)(=O)N3CCOCC3)cc2)c1` (centres undefined): “inactive”. `COc1ccc(N(C(=O)c2cccnc2)S(=O)(=O)c2ccc(F)cc2)cc1`: the outcome was inactive. The result for `CCOC(=O)C(O)(NC(=O)c1cccnc1)C(F)(F)F` (centres undefined) reads “inactive”; that for `N/C(=N\OC(=O)C(c1ccccc1)c1ccccc1)c1ccncc1`, “inactive”.

Take `N/C(=N\OC(=O)COc1ccc2ccccc2c1)c1ccccn1`: the molecule was classed as inactive. In the case of `O=C(Nc1ccc(S(=O)(=O)N2CCCC2)cc1)c1cccnc1`, the molecule was classed as inactive. Turning to `O=C1CCCC2=C1C(c1ccncc1)Nc1ccccc1N2` (centres undefined), the result was inactive. On to `COCCNC(=O)Cn1cnc2c1c(=O)n(C)c(=O)n2C`, for which the result was inactive. With `c1ccc2sc(N3CN(CCN4CCOCC4)CN(c4nc5ccccc5s4)C3)nc2c1`, the outcome was inactive. In the case of `CN(C)CCOC(=O)c1sc2ccccc2c1Cl`, the call was inactive. The result for `CN1CCN(c2ccccc2NC(=O)c2sc3ccccc3c2Cl)CC1` reads “inactive”; that for `CC1CCN(c2nc3ccc(C(=O)NCCCN4CCCCC4)cc3s2)CC1`, “inactive”. Take `COc1ccc2sc(N(CCCN(C)C)C(=O)c3ccc(S(=O)(=O)N4CCc5ccccc5C4)cc3)nc2c1`: the call was inactive. Regarding `COc1cc(CNCCCN2CCOCC2)c(Br)cc1OCC(=O)Nc1ccccc1C`, the outcome was inactive. For `CCc1c(C)nc2cc(-c3cc(OC)cc(OC)c3)nn2c1N1CCCC1`, the outcome was inactive. `Cc1ccc(C2CC(=O)NC(SCCC(C)C)=C2C#N)cc1` (centres undefined): the result was inactive. In the case of `COc1ccc2c(c1)c1nc(SCC(C)C)n(CCO)c(=O)c1n2C`, the molecule was classed as inactive. As for `O=S(=O)(c1ccccc1)c1nc(-c2cccs2)oc1NCC1CCCO1` (centres undefined), the molecule was called inactive.

Take `O=C(NCC1CCCO1)c1cc2ccccc2oc1=O` (centres undefined): the outcome was inactive. `O=C(O)c1ccc(CSc2nnnn2C2CCCCC2)cc1`: the molecule was classed as inactive. The same measure for `Cc1cc(NC(=O)COC(=O)c2cccc(S(=O)(=O)N(C)C3CCCCC3)c2)no1`: “inactive”.

Regarding `O=C(O)Cn1c(=O)c2c3c(sc2n(Cc2ccccc2F)c1=O)CCCC3`, the outcome was inactive. The same measure for `CC1(C)Oc2ccc3ccc(=O)oc3c2/C(=C/NCCN/C=C2\C(=O)C(C)(C)Oc3ccc4ccc(=O)oc4c32)C1=O`: “inactive”.

As for `Cc1cccc(N(C(=O)CCC(=O)Nc2ccccn2)C(C(=O)NC(C)C)c2ccc(O)cc2)c1` (centres undefined), the molecule was classed as inactive.

`O=C(O)c1cc2cc(F)ccc2[nH]1`: the outcome was inactive. In the case of `CCN1CCN(C(=O)Cc2coc3cc(C)cc(C)c23)CC1`, the outcome was inactive.

Turning to `CN1CCN(C(=O)CSc2ccc(Cl)cc2)CC1`, the result was inactive. For the molecule `CCN1CCN(C(=O)c2cc3ccc(OC)cc3[nH]2)CC1`, the outcome was inactive.

With `CCN1CCN(C(=O)/C=C/c2cccc(Cl)c2)CC1`, the molecule was called inactive. Take `COC(=O)C(O)(c1c(C)[nH]n(-c2ccccc2)c1=O)C(F)(F)F` (centres undefined): the molecule was called inactive. `COc1cccc(C(c2c(C)[nH]n(-c3ccccc3)c2=O)c2c(C)[nH]n(-c3ccccc3)c2=O)c1O`: the result was inactive.

As to `Cc1c(-n2c(SCC(=O)C(C)(C)C)nc3ccccc3c2=O)c(=O)n(-c2ccccc2)n1C`, the molecule was classed as inactive. The result for `Cc1nc(SCC(=O)N2c3ccccc3Sc3ccccc32)n[nH]1` reads “inactive”; that for `CC(=O)NCCn1c(SCc2ccccc2C)nc2ccccc2c1=O`, “inactive”; that for `CC1(C)Cc2c(sc(NC(=O)COc3ccc(Cl)cc3)c2C(N)=O)C(C)(C)N1`, “inactive”. For the molecule `CCC1Oc2ccc(C)cc2N(CC(=O)NCC2COc3ccccc3O2)C1=O` (centres undefined), the outcome was inactive. As to `COc1ccccc1NC(=O)CN1CCC(c2nc3ccc(C)cc3[nH]2)CC1`, the molecule was called inactive. Regarding `COc1ccc(C)cc1NC(=O)C1CCN(S(=O)(=O)c2c(C)noc2C)CC1`, the molecule was called inactive. In the case of `COc1ccccc1-n1nc(C(=O)NCc2ccco2)c2ccccc2c1=O`, the molecule was classed as inactive.

Consider `CC1CCN(CCCNC(=O)c2ccc3c(=O)n(Cc4ccc(Cl)cc4)c(=S)[nH]c3c2)CC1`, for which the call was inactive. Consider `O=C(O)CC12CC3CC(C1)CC(n1ncc(NCC4CCCO4)c(Cl)c1=O)(C3)C2` (centres undefined), for which the result was inactive. As to `CCOC(=O)c1nc(C)n(-c2cc(Cl)ccc2Cl)n1`, the result was inactive. With `O=C(CN1C2=NCCN2c2ccccc21)c1ccco1`, the molecule was classed as inactive. The same measure for `Cc1ccc(CN2C3=NCCN3c3ccccc32)cc1`: “inactive”. On to `O=c1cc(-c2ccccc2)nc(N2CCN(Cc3ccccc3)CC2)[nH]1`, for which the call was inactive.

With `COc1cccc2[nH]c3c(N4CCN(Cc5ccc6c(c5)OCO6)CC4)ncnc3c12`, the result was inactive. On to `c1cc2c(cc1Oc1nc(N3CCOCC3)nc(N3CCOCC3)n1)OCO2`, for which the outcome was inactive. The same measure for `Cc1ccc2nc3c(c(N)c2c1)CCN3C`: “inactive”; for `CC(C)N=C(N)N=C(N)Nc1ccc(Cl)cc1`: “inactive”.

As for `Cc1cc(NCCCn2ccnc2)n2ncc(-c3ccccc3)c2n1`, the result was inactive. As to `C[C@@H](C(=O)NC1CCCC1)N1C(=O)N2CCc3c([nH]c4ccccc34)[C@@]2(C)C1=O`, the call was inactive. Take `O=S1(=O)CC=C(CSC(=S)NC2CCS(=O)(=O)C2)C1` (centres undefined): the molecule was classed as inactive. With `CCc1cc(CNC(=O)C2CCC(=O)N(Cc3cccc(F)c3)C2)on1` (centres undefined), the outcome was inactive. The same measure for `CC(C)NC(=O)CN1CCN(Cc2nc(C(c3ccccc3)c3ccccc3)no2)CC1`: “inactive”.

For the origin of these results see PubChem BioAssay AID1985 (Southern Research Specialized Biocontainment Screening …, 2009).
